# Data taken from PubChem BioAssay (EPA / NIEHS).
# Records with an inconclusive call do not appear. Active and inactive are the calls of the source. Rule for the calls: active = hit-call score of the fitted dose curve at least 0.9, where 1 is the maximum; inconclusive = response in the unintended direction; inactive = score below 0.9.
# Legend:
# [1] = target: human Dopamine Receptor D4.4 (DRD4.4), DRD4 (gene 1815) (UniProt P21917); assay: NVS_GPCR_hDRD4.4: NovaScreen (NVS) G Protein-Coupled Receptor Assay for human Dopamine Receptor D4.4 (DRD4.4) (AID 2283264)
# How it was run: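 Filter-binding assay with a tritiated or iodinated ligand, cell-free receptor prepared from CHO, 1 hour. Loss of bound radioactivity versus DMSO; single 25 uM duplicate screen, then concentration-response for actives.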
# [2] = target: human Dopamine Receptor D2 (DRD2), DRD2 (gene 1813) (UniProt P14416); assay: NVS_GPCR_hDRD2s: NovaScreen (NVS) G Protein-Coupled Receptor Assay for human Dopamine Receptor D2 (DRD2) (AID 2283266)
# How it was run: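 Test compound (25 uM, duplicate in the primary screen; concentration series at follow-up) competed with radioligand for human DRD2 in CHO-derived membrane protein. Filter-based scintillation counting was done 1.5 hours after dosing, with loss of signal analysed against DMSO.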
# [3] = target: Muscarinic acetylcholine receptor M1 (Homo sapiens) (UniProt P11229); assay: NVS_GPCR_hM1: NovaScreen (NVS) G Protein-Coupled Receptor Assay for human Muscarinic, M1 Receptor (AID 2283270)
# How it was run: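 Actives from a duplicate 25 uM single-point screen were retested in concentration series. Binding measured as displacement of a radioligand from CHO-derived receptor preparation, 1 h incubation, filtration and scintillation counting, analysed as signal loss against DMSO.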
# [4] = target: Muscarinic acetylcholine receptor M3 (Homo sapiens) (UniProt P20309); assay: NVS_GPCR_hM3: NovaScreen (NVS) G Protein-Coupled Receptor Assay for human Muscarinic, M3 Receptor (AID 2283272)
# How it was run: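 Radioligand displacement binding on human M3 receptor in CHO-derived membranes, 1 h incubation, filter-based scintillation counting. Primary screen in duplicate at 25 uM; actives followed up in concentration series; loss of signal versus DMSO.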
# [5] = target: Muscarinic acetylcholine receptor M2 (Homo sapiens) (UniProt P08172); assay: NVS_GPCR_hM2: NovaScreen (NVS) G Protein-Coupled Receptor Assay for human Muscarinic, M2 Receptor (AID 2283273)
# How it was run: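 Filter-based radiodetection read bound radioligand 1 h after dosing CHO-derived membrane protein. Single-concentration duplicates (25 uM) first, then concentration-response for actives; signal loss versus DMSO scored.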
# [6] = target: Muscarinic acetylcholine receptor M5 (Homo sapiens) (UniProt P08912); assay: NVS_GPCR_hM5: NovaScreen (NVS) G Protein-Coupled Receptor Assay for human Muscarinic, M5 Receptor (AID 2283275)
# How it was run: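 Chemicals passing a primary duplicate screen at 25 uM were run as singleton concentration series, maximum 50 uM. Displacement of a specific radioligand from CHO-extracted receptor was read by filter scintillation after 1 h, relative to DMSO.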
# [7] = target: human Neurokinin, NK2 Receptor, TACR2 (gene 6865) (UniProt P21452); assay: NVS_GPCR_hNK2: NovaScreen (NVS) G Protein-Coupled Receptor Assay for human Neurokinin, NK2 Receptor (AID 2283278);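 note: actives reduce bound radioligand signal relative to DMSO baseline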
# How it was run: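 Filter-based scintillation counting measured radioligand bound to receptor extracted from CHO cells, 4 hours after compound addition. Chemicals screened first at 25 uM in duplicate, with actives retested in concentration series relative to DMSO.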
# [8] = target: human Opioid Receptor Delta 1 (Opiate D1), OPRD1 (gene 4985) (UniProt P41143); assay: NVS_GPCR_hOpiate_D1: NovaScreen (NVS) G Protein-Coupled Receptor Assay for human Opioid Receptor Delta 1 (Opiate D1) (AID 2283280)
# How it was run: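 Membrane preparations from CHO cells bearing the human receptor were incubated 1 h with test chemical, and bound radioligand was counted after filtration. Actives from 25 uM duplicate screening were retested in concentration-response.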
# [9] = target: human Neurotensin Receptor (NTS), NTSR1 (gene 4923) (UniProt P30989); assay: NVS_GPCR_hNTS: NovaScreen (NVS) G Protein-Coupled Receptor Assay for human Neurotensin Receptor (NTS) (AID 2283279)
# How it was run: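 Compounds competed with a radiolabelled ligand for binding to CHO-derived human neurotensin receptor; bound signal counted after filtration, 1 h. Screened first at a single concentration of 25 uM in duplicate, then concentration series to 50 uM maximum for actives.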
# [10] = target: human Histamine 1 Receptor (H1), HRH1 (gene 3269) (UniProt P35367); assay: NVS_GPCR_hH1: NovaScreen (NVS) G Protein-Coupled Receptor Assay for human Histamine 1 Receptor (H1) (AID 2283268)
# How it was run: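 Filter-based scintillation detection of radioligand binding to human H1, 1 h incubation; chemicals screened in duplicate at 25 uM, then concentration-response; signal loss relative to DMSO taken as activity.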
# [11] = target: D(1A) dopamine receptor (Homo sapiens) (UniProt P21728); assay: NVS_GPCR_hDRD1: NovaScreen (NVS) G Protein-Coupled Receptor Assay for human Dopamine Receptor D1 (DRD1) (AID 2283269)
# How it was run: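 HEK293-derived receptor preparation; radioligand competitive displacement; 1 h; filtration + scintillation counting. DMSO = negative control/baseline. Primary: 25 uM, duplicate; secondary: concentration–response for actives.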
# [12] = target: human Thromboxane A2 Receptor (TXA2), TBXA2R (gene 6915) (UniProt P21731); assay: NVS_GPCR_hTXA2: NovaScreen (NVS) G Protein-Coupled Receptor Assay for human Thromboxane A2 Receptor (TXA2) (AID 2283282);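 note: actives reduce bound radioligand signal relative to DMSO baseline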
# How it was run: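 Cell-free radioligand binding on membrane protein from human platelets; radioligand displacement read by filter-based scintillation counting after 1 h. Primary screen in duplicate at 25 uM, actives then run in concentration series; loss of signal versus DMSO.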
# [13] = target: human Endothelin Receptor Type B (ETB), EDNRB (gene 1910) (UniProt P24530); assay: NVS_GPCR_hETB: NovaScreen (NVS) G Protein-Coupled Receptor Assay for human Endothelin Receptor Type B (ETB) (AID 2283267)
# How it was run: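 Filter-based scintillation readout of radioligand displacement, 4 h, using membranes from human astrocytoma cells. Actives from a 25 uM duplicate screen were retested in concentration-response (top 50 uM) relative to DMSO baseline.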
# [14] = target: human Vasopressin 1A Receptor (V1A), AVPR1A (gene 552) (UniProt P37288); assay: NVS_GPCR_hV1A: NovaScreen (NVS) G Protein-Coupled Receptor Assay for human Vasopressin 1A Receptor (V1A) (AID 2283284)
# How it was run: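 Single-concentration duplicate screen at 25 uM, with concentration-response follow-up (top 50 uM) for actives. The assay measured displacement of a radioligand from human platelet-derived receptor after 1.5 h, detected by filtration and scintillation counting.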
# [15] = target: human Orphanin, Opioid Related Nociceptin Receptor 1 (ORL1), OPRL1 (gene 4987) (UniProt P41146); assay: NVS_GPCR_hORL1: NovaScreen (NVS) G Protein-Coupled Receptor Assay for human Orphanin, Opioid Related Nociceptin Receptor 1 (ORL1) (AID 2283283)
# How it was run: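 Cell-free binding using HEK293-derived receptor protein: radioligand displacement measured by filter scintillation 1 hour after dosing. Primary testing at 25 uM in duplicate, followed by singleton concentration series up to 50 uM; DMSO served as negative control.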
# [16] = target: human Endothelin Receptor Type A (ETA), EDNRA (gene 1909) (UniProt P25101); assay: NVS_GPCR_hETA: NovaScreen (NVS) G Protein-Coupled Receptor Assay for human Endothelin Receptor Type A (ETA) (AID 2283265)
# How it was run: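 Binding of radioligand to membrane protein extracted from SH-SY5Y cells was read by filtration and scintillation after 3 h. Compounds were screened at 25 uM in duplicate, with hits followed up in singleton concentration series to 50 uM.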
# [17] = target: human Leukotriene B4 Receptor 1 (LTB4-BLT1), LTB4R (gene 1241) (UniProt Q15722); assay: NVS_GPCR_hLTB4_BLT1: NovaScreen (NVS) G Protein-Coupled Receptor Assay for human Leukotriene B4 Receptor 1 (LTB4-BLT1) (AID 2283271)
# How it was run: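 Cell-free human neutrophil receptor preparation, 1 h exposure, radioligand binding read by filter scintillation counting. Single 25 uM duplicate screen, then concentration series topping at 50 uM; binding loss scored against DMSO baseline.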
# [18] = target: human Purinergic Receptor P2Y, P2RY1 (gene 5028) (UniProt P47900); assay: NVS_GPCR_hPY2: NovaScreen (NVS) G Protein-Coupled Receptor Assay for human Purinergic Receptor P2Y (AID 2283281)
# How it was run: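 Filtration scintillation readout of radioligand displacement on U937 extract, measured 1 h post-dosing. Single 25 uM duplicate screen, then singleton concentration series to 50 uM for chemicals passing threshold; DMSO as baseline.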
# [19] = target: human Neuropeptide Receptor Y1 (NPY1), NPY1R (gene 4886) (UniProt P25929); assay: NVS_GPCR_hNPY1: NovaScreen (NVS) G Protein-Coupled Receptor Assay for human Neuropeptide Receptor Y1 (NPY1) (AID 2283276)
# How it was run: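 Displacement of specific radioligand from NPY1 receptor of SK-N-MC origin, read by filtration and scintillation after 1 h. Compounds first tested at 25 uM in duplicate, then actives in concentration series; signal loss relative to DMSO.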
# Chain of human Neurotensin Receptor (NTS), NTSR1 (gene 4923) (P30989 whole entry, looked up): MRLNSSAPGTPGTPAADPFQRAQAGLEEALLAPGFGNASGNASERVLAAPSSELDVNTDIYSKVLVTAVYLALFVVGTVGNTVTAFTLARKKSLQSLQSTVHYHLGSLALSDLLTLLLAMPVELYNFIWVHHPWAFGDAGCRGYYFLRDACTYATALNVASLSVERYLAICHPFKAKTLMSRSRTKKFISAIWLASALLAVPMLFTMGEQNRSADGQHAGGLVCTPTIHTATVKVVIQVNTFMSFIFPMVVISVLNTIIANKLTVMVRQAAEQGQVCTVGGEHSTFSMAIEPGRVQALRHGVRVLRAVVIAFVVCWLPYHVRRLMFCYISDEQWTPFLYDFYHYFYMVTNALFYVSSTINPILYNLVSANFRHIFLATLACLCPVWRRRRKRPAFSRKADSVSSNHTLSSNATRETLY
# Chain of human Leukotriene B4 Receptor 1 (LTB4-BLT1), LTB4R (gene 1241) (Q15722 whole entry, looked up): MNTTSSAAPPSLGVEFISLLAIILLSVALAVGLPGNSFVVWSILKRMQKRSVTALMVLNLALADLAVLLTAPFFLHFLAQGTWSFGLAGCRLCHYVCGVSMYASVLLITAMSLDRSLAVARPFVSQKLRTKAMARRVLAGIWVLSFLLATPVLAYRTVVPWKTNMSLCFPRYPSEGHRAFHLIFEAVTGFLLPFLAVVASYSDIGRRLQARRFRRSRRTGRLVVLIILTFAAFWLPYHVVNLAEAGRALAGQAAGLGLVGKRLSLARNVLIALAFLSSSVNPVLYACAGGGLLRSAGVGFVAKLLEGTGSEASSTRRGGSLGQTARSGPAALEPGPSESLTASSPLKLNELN
# Chain of Muscarinic acetylcholine receptor M2 (Homo sapiens) (P08172 whole entry, looked up): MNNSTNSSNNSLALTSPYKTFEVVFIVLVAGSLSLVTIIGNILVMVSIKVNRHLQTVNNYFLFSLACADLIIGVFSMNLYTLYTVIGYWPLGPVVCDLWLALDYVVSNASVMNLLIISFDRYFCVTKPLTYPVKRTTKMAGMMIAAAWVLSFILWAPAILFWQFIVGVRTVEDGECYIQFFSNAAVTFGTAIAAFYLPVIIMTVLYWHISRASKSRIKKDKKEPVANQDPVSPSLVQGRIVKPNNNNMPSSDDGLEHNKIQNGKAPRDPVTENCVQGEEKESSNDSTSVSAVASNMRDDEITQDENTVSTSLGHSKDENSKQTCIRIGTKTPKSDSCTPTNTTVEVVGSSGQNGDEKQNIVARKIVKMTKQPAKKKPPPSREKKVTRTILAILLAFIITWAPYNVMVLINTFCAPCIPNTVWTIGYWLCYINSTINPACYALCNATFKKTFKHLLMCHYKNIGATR
# Chain of D(1A) dopamine receptor (Homo sapiens) (P21728 whole entry, looked up): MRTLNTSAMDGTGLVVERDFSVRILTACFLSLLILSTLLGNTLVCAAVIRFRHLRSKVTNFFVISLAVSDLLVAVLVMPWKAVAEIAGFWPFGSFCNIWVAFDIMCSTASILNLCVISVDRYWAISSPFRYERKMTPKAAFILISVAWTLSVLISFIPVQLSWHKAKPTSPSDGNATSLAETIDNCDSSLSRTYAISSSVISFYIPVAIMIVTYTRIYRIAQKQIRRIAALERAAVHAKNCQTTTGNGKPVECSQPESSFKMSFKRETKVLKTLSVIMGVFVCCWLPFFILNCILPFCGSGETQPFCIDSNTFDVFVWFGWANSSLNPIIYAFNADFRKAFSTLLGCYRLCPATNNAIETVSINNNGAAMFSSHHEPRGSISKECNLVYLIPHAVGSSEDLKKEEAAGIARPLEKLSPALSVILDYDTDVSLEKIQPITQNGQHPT
# Chain of human Dopamine Receptor D2 (DRD2), DRD2 (gene 1813) (P14416 whole entry, looked up): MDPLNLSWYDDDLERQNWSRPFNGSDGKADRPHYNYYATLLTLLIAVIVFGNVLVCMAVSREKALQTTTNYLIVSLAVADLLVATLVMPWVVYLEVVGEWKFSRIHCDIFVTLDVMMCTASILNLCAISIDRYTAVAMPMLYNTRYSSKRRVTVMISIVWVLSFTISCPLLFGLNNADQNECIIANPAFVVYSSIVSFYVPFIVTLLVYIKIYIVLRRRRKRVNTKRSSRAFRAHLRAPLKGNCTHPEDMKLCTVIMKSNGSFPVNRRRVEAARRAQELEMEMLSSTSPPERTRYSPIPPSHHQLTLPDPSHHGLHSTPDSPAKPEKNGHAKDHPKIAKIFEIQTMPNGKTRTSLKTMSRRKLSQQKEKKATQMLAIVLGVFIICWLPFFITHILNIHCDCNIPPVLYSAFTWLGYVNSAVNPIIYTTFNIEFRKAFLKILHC
# Chain of human Neurokinin, NK2 Receptor, TACR2 (gene 6865) (P21452 whole entry, looked up): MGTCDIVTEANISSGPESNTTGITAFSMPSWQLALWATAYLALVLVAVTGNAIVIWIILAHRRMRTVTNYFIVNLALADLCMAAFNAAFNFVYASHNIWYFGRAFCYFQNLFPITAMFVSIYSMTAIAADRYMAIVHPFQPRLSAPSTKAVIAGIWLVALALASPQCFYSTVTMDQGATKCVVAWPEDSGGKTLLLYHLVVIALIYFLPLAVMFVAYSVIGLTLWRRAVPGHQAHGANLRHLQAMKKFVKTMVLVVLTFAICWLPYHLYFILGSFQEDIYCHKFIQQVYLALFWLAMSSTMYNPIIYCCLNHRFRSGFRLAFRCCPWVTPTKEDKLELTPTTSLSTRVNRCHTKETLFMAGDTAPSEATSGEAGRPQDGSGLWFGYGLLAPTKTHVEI
# Chain of human Opioid Receptor Delta 1 (Opiate D1), OPRD1 (gene 4985) (P41143 whole entry, looked up): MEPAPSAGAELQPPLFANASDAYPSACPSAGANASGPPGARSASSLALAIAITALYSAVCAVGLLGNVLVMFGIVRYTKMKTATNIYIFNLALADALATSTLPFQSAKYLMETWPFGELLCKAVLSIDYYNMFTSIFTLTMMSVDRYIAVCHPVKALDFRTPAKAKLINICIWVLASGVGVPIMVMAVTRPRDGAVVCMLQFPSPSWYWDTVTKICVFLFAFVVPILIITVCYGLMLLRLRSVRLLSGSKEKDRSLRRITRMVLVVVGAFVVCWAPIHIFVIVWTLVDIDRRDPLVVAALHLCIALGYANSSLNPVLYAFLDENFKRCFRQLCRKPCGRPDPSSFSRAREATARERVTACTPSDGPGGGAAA
# Chain of Muscarinic acetylcholine receptor M5 (Homo sapiens) (P08912 whole entry, looked up): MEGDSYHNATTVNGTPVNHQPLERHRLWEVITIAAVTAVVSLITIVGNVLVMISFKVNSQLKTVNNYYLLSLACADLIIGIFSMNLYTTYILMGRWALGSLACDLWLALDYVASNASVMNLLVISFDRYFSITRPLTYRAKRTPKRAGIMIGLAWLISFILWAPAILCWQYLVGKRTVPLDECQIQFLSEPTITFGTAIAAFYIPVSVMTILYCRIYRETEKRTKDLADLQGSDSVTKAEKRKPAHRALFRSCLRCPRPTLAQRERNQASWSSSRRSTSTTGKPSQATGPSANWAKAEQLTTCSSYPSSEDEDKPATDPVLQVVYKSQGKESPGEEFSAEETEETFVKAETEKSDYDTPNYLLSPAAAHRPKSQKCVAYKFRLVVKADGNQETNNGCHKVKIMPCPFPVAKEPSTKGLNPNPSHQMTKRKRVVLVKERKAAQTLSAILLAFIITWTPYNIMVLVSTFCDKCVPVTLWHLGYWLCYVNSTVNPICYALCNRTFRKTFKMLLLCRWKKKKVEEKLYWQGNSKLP
# Chain of human Thromboxane A2 Receptor (TXA2), TBXA2R (gene 6915) (P21731 whole entry, looked up): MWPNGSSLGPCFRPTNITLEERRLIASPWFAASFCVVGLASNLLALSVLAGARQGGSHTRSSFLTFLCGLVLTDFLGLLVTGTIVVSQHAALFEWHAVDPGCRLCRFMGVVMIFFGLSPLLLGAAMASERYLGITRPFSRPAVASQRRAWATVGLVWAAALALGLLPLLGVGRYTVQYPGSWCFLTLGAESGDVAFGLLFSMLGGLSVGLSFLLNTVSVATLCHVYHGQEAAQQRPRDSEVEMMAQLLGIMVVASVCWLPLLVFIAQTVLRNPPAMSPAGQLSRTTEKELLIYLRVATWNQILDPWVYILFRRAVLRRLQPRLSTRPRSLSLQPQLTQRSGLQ
# Chain of human Endothelin Receptor Type B (ETB), EDNRB (gene 1910) (P24530 whole entry, looked up): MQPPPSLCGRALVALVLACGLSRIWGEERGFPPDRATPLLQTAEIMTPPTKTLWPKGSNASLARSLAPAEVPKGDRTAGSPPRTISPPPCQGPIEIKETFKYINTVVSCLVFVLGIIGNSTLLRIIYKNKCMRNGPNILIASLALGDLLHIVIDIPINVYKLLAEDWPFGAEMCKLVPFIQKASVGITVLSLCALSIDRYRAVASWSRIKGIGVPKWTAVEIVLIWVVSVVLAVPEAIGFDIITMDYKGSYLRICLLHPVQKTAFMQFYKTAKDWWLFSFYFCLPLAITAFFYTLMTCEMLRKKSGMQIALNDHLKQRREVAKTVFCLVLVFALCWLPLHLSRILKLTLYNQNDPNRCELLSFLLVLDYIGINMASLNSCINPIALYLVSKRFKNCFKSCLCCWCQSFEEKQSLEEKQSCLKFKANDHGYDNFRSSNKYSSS
# Chain of human Endothelin Receptor Type A (ETA), EDNRA (gene 1909) (P25101 whole entry, looked up): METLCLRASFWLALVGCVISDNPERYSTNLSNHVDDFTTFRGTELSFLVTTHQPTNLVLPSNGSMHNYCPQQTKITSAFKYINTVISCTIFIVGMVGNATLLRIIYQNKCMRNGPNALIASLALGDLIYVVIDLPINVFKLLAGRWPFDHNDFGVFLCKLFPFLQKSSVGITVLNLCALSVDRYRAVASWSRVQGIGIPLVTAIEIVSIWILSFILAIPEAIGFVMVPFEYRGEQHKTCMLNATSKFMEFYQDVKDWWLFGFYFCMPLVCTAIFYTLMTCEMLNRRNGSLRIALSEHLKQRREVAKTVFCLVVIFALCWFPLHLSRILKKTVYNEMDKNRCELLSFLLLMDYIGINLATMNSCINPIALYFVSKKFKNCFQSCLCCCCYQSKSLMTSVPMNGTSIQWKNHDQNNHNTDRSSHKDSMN
smiles,measurement,setting,value
CN(C)C(=O)NC1(c2ccccc2)CCN(CCC[C@]2(c3ccc(Cl)c(Cl)c3)CCCN(C(=O)c3ccccc3)C2)CC1,AC50,[1],6.25 µM (active)
same,AC50,[2],4 µM (active)
same,AC50,[3],2.02 µM (active)
same,AC50,[4],3.84 µM (active)
same,AC50,[5],2.41 µM (active)
same,AC50,[6],2.01 µM (active)
same,AC50,[7],0.164 µM (active)
same,outcome,[8],inactive
CN(C)CCCN1c2ccccc2Sc2ccc(Cl)cc21,AC50,[7],25 µM (active)
same,AC50,[9],14.5 µM (active)
Cc1c(C)c2c(c(C)c1O)CCC(C)(COc1ccc(CC3SC(=O)NC3=O)cc1)O2 (centres undefined),outcome,[2],inactive
Cc1cc(SC2=C(O)C[C@@](CCc3ccc(N)cc3)(C(C)C)OC2=O)c(C(C)(C)C)cc1CO,outcome,[2],inactive
same,outcome,[10],inactive
same,outcome,[11],inactive
same,outcome,[3],inactive
same,outcome,[6],inactive
same,AC50,[12],0.881 µM (active)
CC(N)=O,outcome,[13],inactive
COc1ccc(OC(F)(F)F)cc1CN[C@H]1CCCN[C@H]1c1ccccc1,outcome,[2],inactive
same,AC50,[11],25 µM (active)
same,AC50,[6],9.18 µM (active)
same,AC50,[7],13.5 µM (active)
O=C(O)c1[nH]n(-c2ccc(S(=O)(=O)O)cc2)c(=O)c1N=Nc1ccc(S(=O)(=O)O)cc1,AC50,[1],16.5 µM (active)
same,outcome,[2],inactive
same,AC50,[11],19.2 µM (active)
same,outcome,[4],inactive
same,outcome,[5],inactive
C/C=C/C=C/C(=O)O,outcome,[9],inactive
Nc1nc(=S)c2[nH]cnc2[nH]1,AC50,[7],44.4 µM (active)
CO[C@@H]1COCC[C@@H]1N[C@@H]1CC[C@@](C(=O)N2CCc3ncc(C(F)(F)F)cc3C2)(C(C)C)C1,AC50,[5],12.3 µM (active)
same,outcome,[14],inactive
C#CC(O)C(CC)CCCC (centres undefined),outcome,[15],inactive
O=C1OC(c2ccc(O)cc2)(c2ccc(O)cc2)c2ccccc21,AC50,[11],4.96 µM (active)
same,AC50,[8],6.64 µM (active)
same,AC50,[12],0.454 µM (active)
O=C(NS(=O)(=O)/C=C/c1cccs1)c1ccc(F)cc1Br,outcome,[13],inactive
CCc1cc(C2=C(C(=O)O)N(c3ccccc3C(F)(F)F)S(=O)(=O)c3ccccc32)cc2c1OCO2,AC50,[16],0.0451 µM (active)
same,AC50,[13],0.442 µM (active)
same,AC50,[17],17.1 µM (active)
same,AC50,[7],25 µM (active)
same,AC50,[12],3.08 µM (active)
CC(=O)OCC(COC(C)=O)OC(C)=O,AC50,[17],40.5 µM (active)
CS(=O)(=O)c1ccc([C@@H](C[C@H]2CCC(=O)C2)C(=O)Nc2cnccn2)cc1Cl,outcome,[18],inactive
CCCCC(CC)CO (centres undefined),outcome,[17],inactive
Oc1ccc(O)cc1,AC50,[19],10.8 µM (active)
same,outcome,[7],inactive
same,outcome,[14],inactive
O=Cc1ccccc1C=O,AC50,[16],19.2 µM (active)
same,AC50,[5],17 µM (active)
same,AC50,[19],12.9 µM (active)
same,AC50,[12],16.7 µM (active)
same,AC50,[15],25 µM (active)
CCCCOC(=O)CCCCC(=O)OCCCC,outcome,[9],inactive
OCC(O)CO,outcome,[8],inactive
